{
  "source": "PubChem BioAssay (NCATS)",
  "key": {"[1]": {"target": "Cellular tumor antigen p53 (Homo sapiens) (UniProt P04637)", "sequence (P04637 whole entry, looked up)": "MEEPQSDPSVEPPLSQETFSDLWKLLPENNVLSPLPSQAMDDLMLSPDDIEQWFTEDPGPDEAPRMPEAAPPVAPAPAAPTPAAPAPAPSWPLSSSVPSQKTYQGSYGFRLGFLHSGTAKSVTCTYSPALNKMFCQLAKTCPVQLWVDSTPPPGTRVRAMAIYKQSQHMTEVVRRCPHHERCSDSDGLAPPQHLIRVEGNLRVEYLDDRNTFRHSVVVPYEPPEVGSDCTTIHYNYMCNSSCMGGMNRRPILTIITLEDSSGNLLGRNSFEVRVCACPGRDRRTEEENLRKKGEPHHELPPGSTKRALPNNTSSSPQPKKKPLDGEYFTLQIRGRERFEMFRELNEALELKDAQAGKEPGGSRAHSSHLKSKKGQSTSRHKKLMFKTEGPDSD", "experiment": "Primary qHTS for small molecule compounds that upregulate eGFP-tagged delta133p53alpha (in N-terminal) cells. (AID 2060322); also: nearly all actives have a fitted effect of over 75% in size; also: potency is read from the fitted curve at half-maximal effect; as to activation: series mostly up to about 56 µM", "conditions": "NCI-H358 eGFP-delta133p53alpha fluorescence, 24 h; activation: hits give high values", "procedure,_shortened": "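NCI-H358 cells pre-induced 24 h with 10 ng/ml doxycycline to express N-terminal eGFP-delta133p53alpha, then dosed 24 h at 37C without doxycycline; fixed, Hoechst-stained, GFP intensity by laser scanning cytometry, normalized to DMSO (0%) and 57.5 uM 5-azacytidine (100%).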"}, "[2]": {"target": "Aldehyde dehydrogenase, mitochondrial (Homo sapiens) (UniProt P05091)", "experiment": "qHTS for Inhibitors of the Aldehyde Dehydrogenase Family (ALDH2) Primary screen (AID 2061308); also: nearly all actives have a fitted effect of over 55% in size"}, "[3]": {"target": "Retinaldehyde dehydrogenase 3 (Homo sapiens) (UniProt P47895)", "experiment": "qHTS for Inhibitors of the Aldehyde Dehydrogenase Family (ALDH1A3) Primary screen (AID 2061315)"}},
  "note": "Records with an inconclusive call do not appear. Entries that show only a call come without a potency. Unmarked numbers belong to inactive results. Activity calls are given as the source filed them. Calls follow the shape of the dose curve; as a rule, active = well fitted curve in the direction sought with a large enough effect; inconclusive = small, poorly fitted or top-dose-only effect, or another doubt; inactive = no such curve, though single readings can be large; an effect the other way counts as inactive or inconclusive.",
  "data": [
    {"smiles": "COC1CC(O[C@H]2CC[C@@]3(C)C(CCC4C3[C@H](OC(C)=O)[C@@H](OC(=O)/C=C/c3ccccc3)[C@]3(C)C(C(C)=O)CC[C@]43O)C2)OC(C)C1OC1CC(OC)C(OC2CC(OC)C(OC3OC(C)C(OC4OC(CO)C(O)C(O)C4O)C(OC)C3O)C(C)O2)C(C)O1", "note": "(stereo partly drawn)", "values": [
      {"measurement": "activation", "setting": "[1]", "result": -13, "unit": "%"},
      {"measurement": "activity change, negative = inhibition", "setting": "[2]", "result": "6.42% [at 11.2 µM]"},
      {"measurement": "activity change, negative = inhibition", "setting": "[3]", "result": "5.71% [at 11.2 µM]"}
    ]},
    {"smiles": "Cc1ccccc1C(=O)N1CC/C(=N\\OS(=O)(=O)O)c2ccc(Cl)cc21", "values": [
      {"measurement": "activation", "setting": "[1]", "result": -1.67, "unit": "%"},
      {"measurement": "Potency", "setting": "[2]", "result": "inactive"},
      {"measurement": "Potency", "setting": "[3]", "result": "inactive"}
    ]},
    {"smiles": "COC(=O)C1=CO[C@@H](O[C@@H]2O[C@H](CO)[C@@H](O)[C@H](O)[C@H]2O)[C@@H]2[C@@H](C)[C@@H](O)C(O)[C@H]12", "note": "(stereo partly drawn)", "values": [
      {"measurement": "activation", "setting": "[1]", "result": 14.5, "unit": "%"},
      {"measurement": "Potency", "setting": "[2]", "result": "inactive"},
      {"measurement": "Potency", "setting": "[3]", "result": "inactive"}
    ]},
    {"smiles": "CC1(C)OC[C@H](NC(=O)Nc2ccc(Br)cc2Br)[C@H](c2ccccc2)O1", "values": [
      {"measurement": "Potency", "setting": "[1]", "result": "19 µM (active)"},
      {"measurement": "Potency", "setting": "[2]", "result": "inactive"},
      {"measurement": "Potency", "setting": "[3]", "result": "inactive"}
    ]},
    {"smiles": "CC1=C2C(=O)C=C(CO)C2[C@H]2OC(=O)[C@H](C)[C@@H]2[C@@H](OC(=O)Cc2ccc(O)cc2)C1", "note": "(stereo partly drawn)", "values": [
      {"measurement": "activation", "setting": "[1]", "result": -11.6, "unit": "%"},
      {"measurement": "Potency", "setting": "[2]", "result": "inactive"},
      {"measurement": "Potency", "setting": "[3]", "result": "inactive"}
    ]},
    {"smiles": "C/C(=C/CO)CC[C@@H]1[C@@]2(C)CCC[C@](C)(C(=O)O)C2CC[C@@]1(C)O", "note": "(stereo partly drawn)", "values": [
      {"measurement": "activation", "setting": "[1]", "result": 27.7, "unit": "%"},
      {"measurement": "Potency", "setting": "[2]", "result": "inactive"},
      {"measurement": "Potency", "setting": "[3]", "result": "inactive"}
    ]}
  ]
}
